RGS12 GoLoco inh – blocks human Gai1 binding to RGS12 GoLoco peptide, red readout; actives 0.44% (n = 230,000); Potency, µM (highest dose often 61.6 µM), without a hit: at the highest dose activity, negative = inhibition, actives largely listed as inhibitors; AID 880; Gai1:RGS12 GoLoco peptide FP, rhodamine, 10 min; P63096; active = well fitted inhibition curve with a large enough effect, not every such curve was filed as active; inactive = no such curve, though single readings can be large or run the other way; note: potency is the fitted concentration of half-maximal effect; % is set by controls: 0 for no effect and ±100 for the full control effect; nearly all actives have a fitted effect of over 30% in size
PNC assembly inh – perinucleolar compartment assembly inhibition; AID 2417; actives 3.1% (n = 140,000); activity change (PNC), negative = inhibition, % at 10 µM; PC3M PTB-GFP, PNC prevalence imaging, 16 h; stronger effect = lower value;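 active = readout at or below -70, meaning at least 70% loss of cells showing the perinucleolar compartment, a nuclear body marking cancer cells; inconclusive = readout between -30 and a set limit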;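 note: plate controls were DMSO wells for no effect and camptothecin positive control wells for full effect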
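PC3M cells stably expressing PTB-GFP, 750–1000 cells/well, treated 16 h at 37 °C with compound (23 nl of library stock), in duplicate. After paraformaldehyde fixation and Hoechst stain, imaged at 20x; PNC prevalence scored by image analysis.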
HttQ103 aggreg – mutant huntingtin aggregation inhibition; Potency, µM (doses to about 46.1 µM), for inactives: top-dose activity change, negative = inhibition, usual class: inhibitors; actives 1.1% (n = 220,000); PC12 HttQ103-GFP aggregates, Acumen cytometry, 40 h; AID 1688; note: potency is the fitted concentration of half-maximal effect; % is set by controls: 0 for no effect and ±100 for the full control effect; nearly all actives have a fitted effect of over 60% in size
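PC12/HTTQ103-GFP, ecdysone-inducible; teb 100 nM; cpd qHTS titration; GFP aggregates read on laser cytometer, Ex 488/Em 500-530 nm.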
HPGD block – blocks human HPGD enzyme activity | P15428 | purified HPGD, NADH fluorescence kinetic, PGE2 substrate | Potency, µM, for inactives: at the highest dose activity change, negative = inhibition, actives largely listed as inhibitors | actives 4.3% (n = 150,000) | AID 894; active = well fitted inhibition curve with a large enough effect, not every such curve was filed as active; inconclusive = small, poorly fitted or top-dose-only effect, or another doubt; inactive = no such curve, though single readings can be large or run the other way; note: potency is the fitted concentration of half-maximal effect; % is set by controls: 0 for no effect and ±100 for the full control effect
Target sequence (P15428 whole entry, looked up): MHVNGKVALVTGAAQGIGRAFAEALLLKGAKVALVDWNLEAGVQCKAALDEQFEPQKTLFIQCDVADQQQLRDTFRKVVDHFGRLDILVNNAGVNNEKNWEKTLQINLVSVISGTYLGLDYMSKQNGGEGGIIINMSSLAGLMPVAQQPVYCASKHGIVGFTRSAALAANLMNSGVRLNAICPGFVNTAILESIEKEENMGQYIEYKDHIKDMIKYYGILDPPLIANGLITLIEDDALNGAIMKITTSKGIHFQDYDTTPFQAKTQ
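20 nM HPGD preincubated 15 min at room temperature with compound in 50 mM Tris-HCl pH 8, 0.01% Tween 20. Started with 1 mM NAD+ and 30 uM prostaglandin E2; NADH fluorescence (360/450 nm) read 5 times over 30-s intervals, last minus first.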
HTT cytoprotect – protects HTT-Q103 PC12 cells, measured by ATP; PC12 HTT-Q103 induced, cytoprotection, ATP luminescence, 40 h; Potency, µM (series often up to 56.4 µM), inactives show cytoprotection (ATP increase), most hits filed as activators; actives 0.14% (n = 230,000); note: potency is the fitted concentration of half-maximal effect; % of control where 0% means no effect; nearly all actives have a fitted effect of over 45% in size
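PC12 cells stably carrying ecdysone-inducible Htt exon 1 (Q103)–GFP were induced with 100 nM tebufenozide (final) alongside library compounds in a dose series. Cytoprotection was scored as retained ATP by ATPlite luminescence.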
ALDH1A1 block – inhibitors of human aldehyde dehydrogenase 1A1; P00352; Purified ALDH1A1, NADH fluorescence, propionaldehyde substrate; Potency, µM (highest dose often 75.3 µM), for the others: at the highest dose activity, negative = inhibition, hits mostly inhibitors; actives 7.3% (n = 220,000); active = well fitted inhibition curve with a large enough effect, not every such curve was filed as active; inconclusive = small, poorly fitted or top-dose-only effect, or another doubt; inactive = no such curve, though single readings can be large or run the other way;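 note: potency is the fitted concentration of half-maximal effect; plate controls were no enzyme wells and a reference inhibitor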
Target sequence (P00352 whole entry, looked up): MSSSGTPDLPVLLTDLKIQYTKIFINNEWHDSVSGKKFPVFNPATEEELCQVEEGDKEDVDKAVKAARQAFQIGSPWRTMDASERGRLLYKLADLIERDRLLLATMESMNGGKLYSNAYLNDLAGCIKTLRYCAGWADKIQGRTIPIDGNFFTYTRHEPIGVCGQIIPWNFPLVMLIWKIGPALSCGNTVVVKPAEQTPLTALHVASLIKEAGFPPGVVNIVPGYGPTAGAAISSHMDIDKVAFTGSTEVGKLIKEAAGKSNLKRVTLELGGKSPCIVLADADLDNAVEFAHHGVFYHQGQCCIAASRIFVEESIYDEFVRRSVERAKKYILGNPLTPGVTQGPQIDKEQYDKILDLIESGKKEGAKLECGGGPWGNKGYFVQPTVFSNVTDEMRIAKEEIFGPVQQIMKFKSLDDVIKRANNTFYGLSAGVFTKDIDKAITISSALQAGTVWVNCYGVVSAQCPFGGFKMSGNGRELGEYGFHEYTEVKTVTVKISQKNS
The depositor's hits bear a star; ? = inconclusive; · = no result given; [ ] = another dose, or the depositor's remark. A selection: hits, their analogues and other compounds. The true share with any hit is near 11%. Unless noted, calls come from the whole dose curve; as a rule, active = well fitted curve in the direction sought with a large enough effect; inconclusive = small, poorly fitted or top-dose-only effect, or another doubt; inactive = no such curve, though single readings can be large; an effect the other way counts as inactive or inconclusive.

SMILES	RGS12 GoLoco inh	PNC assembly inh	HttQ103 aggreg	HPGD block	HTT cytoprotect	ALDH1A1 block
CC(C=O)Cc1ccc(C(C)(C)C)cc1 (configuration not stated)	7.1%	·	·	-4.2%	-12.1%	11.3%
COc1ccc2[nH]c3c(=O)n(CCCCC(=O)N4CCCC4)c(=S)[nH]c3c2c1	-4.6%	?	10.6%	4.47µM*	-5.6%	-7.2%
O=S(=O)(O)n1ccnc1 (tested in a mixture with another compound)	9.1%[14.2 µM]	·	·	-8.8%	-13.5%[10 µM]	7.1%[13.5 µM]
C=CCn1c(C)c(C(C)=O)c(N2CCN(c3ccccc3)CC2)nc1=S	7.0%	27.1	2.7%	-22.5%	-21.4%	28.2µM*
CC(OC(=O)c1cccs1)C(=O)NCc1ccc2c(c1)OCO2 (configuration not stated)	-0.9%	-8.9	5.9%	28.2µM*	-26.1%	3.6%
CC(=O)c1cccc(Nc2ccc(-c3ccccc3F)nn2)c1	8.5%	·	-5.8%	·	-70.7%	?
CC[n+]1c(C)cc2c(sc3ccccc32)c1C	4.47µM*	·	16.4%	·	·	?
C[N+](C)(C)c1ncnc2c1ncn2[C@@H]1C[C@H](O)[C@@H](CO)O1	4.3%[14.2 µM]	·	·	-8.3%	-8.4%[10 µM]	-2.2%[13.5 µM]
COc1ccccc1CN1CCCC2(CCN(C(=O)c3cc(C(F)(F)F)cc(C(F)(F)F)c3)CC2)C1	8.3%	·	·	-3.5%	?	10.6%
CC(C)n1nnnc1SCC(=O)N1CCN(C(=O)c2ccco2)CC1	0.8%	-29.9	-10.3%	-1.9%	?	25.1µM*
O=c1cnc2cnc(Oc3cccc(Cl)c3)nc2n1C[C@H]1CCCO1	7.5%	·	·	·	-31.7%	?
COc1ccc(S(=O)(=O)Nc2ccccc2OC)cc1NC(=O)CC1CC2CCC1C2 (configuration not stated)	0.0%	18.9	-29.9%	-11.2%	6.7%[10 µM]	?
CCCC(=O)n1nc(-c2ccco2)nc1SCc1ccccc1	15.2%	-9.4	5.2%	?	-18.9%[10 µM]	?
CCC(=O)Oc1oc(-c2ccccc2)nc1C=Nc1ccc(C)cc1	-1.2%	·	1.1%[9.22 µM]	·	-4.7%[10 µM]	·
CCOC(=O)N1CCC(NC(=O)Cn2nc(Cc3ccncc3)c3ccccc3c2=O)CC1	5.2%	-105.7*	22.2%	-4.9%	-5.6%	2.1%
O=C(NCc1cccs1)c1cc(-c2cccc(Cl)c2)on1	9.7%	-124.1*	15.2%	-16.3%	-5.8%	-3.7%
CCOc1ccc(NC(=O)CNc2ccc(C)cc2Cl)cc1	-14.0%	38.7	-2.0%	-12.1%	-10.6%	3.4%
O=S(=O)(NCC1CCCO1)c1ccc2oc3ccc(S(=O)(=O)NCC4CCCO4)cc3c2c1 (configuration not stated)	3.0%	?	-7.6%	-22.2%	-1.2%	-1.1%
CC1CC(C)(C)NCc2ccccc21 (configuration not stated)	·	3.6	-24.0%	·	-26.2%	0.562µM*
C=CC[C@@H]1C=C[C@H](O/N=C\[C@@H](C)[C@H](OCc2ccccc2)C(C)C)[C@H](CO)O1	·	·	·	·	-14.4%[10 µM]	4.8%[13.5 µM]
O=c1c2c3c(sc2ncn1/N=C/c1ccco1)CCCC3	12.3%	22.4	-23.2%	-3.8%	-7.0%	?
Cc1cccc2c1N(CCOc1ccccc1Cl)C(=O)C2=O	5.2%	-15.0	-6.8%	-19.5%	-57.3%[10 µM]	0.9%
COc1ccc(S(=O)(=O)N2CCCCCC2)cc1Br	8.7%	·	0.3%[9.22 µM]	·	4.7%[10 µM]	3.3%
O=C(c1ccc(Br)cc1)N1CCCC1	7.7%	19.2	16.8%	7.94µM*	-4.2%	-6.7%
O=C(/C=C/c1ccc(F)cc1)c1cc(Br)ccc1O	5.1%	·	-3.5%[9.22 µM]	·	2.2%[10 µM]	·
SMILES	RGS12 GoLoco inh	PNC assembly inh	HttQ103 aggreg	HPGD block	HTT cytoprotect	ALDH1A1 block
O=C(O)c1ccc(N=Cc2nc(-c3ccco3)oc2O)cc1	9.2%	·	-14.9%	·	-17.0%	15.5%
O=C(Nc1ccccc1)c1ccc(NCc2ccco2)c(S(=O)(=O)N2CCOCC2)c1	-5.3%	-87.8*	10.4%	-13.3%	1.1%	?
O=C(CC(O)(c1ccccc1)C(F)(F)F)c1cccs1 (configuration not stated)	7.6%	13.4	-7.4%	-3.7%	-4.4%	5.2%
CN(Cc1ccco1)c1nc(-c2ccoc2)nc2ccccc12	20.3%	·	·	·	-31.7%	?
CC1CCN(CCOc2ccccc2-c2ccccc2)CC1	-5.0%	-105.2*	7.5%	5.8%	36.2%[10 µM]	?
CN(CC(=O)Nc1ccc(S(=O)(=O)N2CCCC2)cc1)Cc1c(F)cccc1Cl	5.2%	·	?	·	-40.0%	?
COc1cccc(N2C(=O)C3CCCN3C2c2ccc(N(C)C)cc2)c1 (configuration not stated)	1.3%	-28.0	11.4%	-12.4%	-16.5%	1µM*
O=C(NCC1CCCO1)C1CCC(=O)N1CCc1ccccc1 (configuration not stated)	2.6%	-102.1*	2.9%	-11.2%	-3.2%	-5.7%
O=C(O)c1ccccc1-c1ccccc1C(=O)Nc1ccc2c(c1)Cc1ccccc1-2	4.7%[14.2 µM]	·	·	-4.1%	-2.2%[10 µM]	8.3%[13.5 µM]
[O-]/[N+](=C\c1ccccc1)[C@@H]1CCCC[C@@H]1/[N+]([O-])=C/c1ccccc1	·	-26.5	3.6%	·	-15.4%	1.0%
COC(=O)C1CC(=O)c2ccsc2C1 (configuration not stated)	-7.9%	-109.0*	-0.2%	-0.5%	·	5.2%
CCN(CC)CCNC(C(=O)Nc1cccc(C(C)=O)c1)c1ccccc1 (configuration not stated)	-0.4%	·	-1.8%	·	-26.5%	14.1µM*
Cc1nn(C)cc1S(=O)(=O)NC1CCCC1	12.5%	·	4.4%	·	?	-1.0%
